Holding throughout (assay): pooled miR-30 sensor sort-seq; sequence = guide strand
What all share (conditions): shRNA

In test [1] the target is ABHD8.
In test [2] the target is ACTL6A.
In test [3] the target is ADAD1.
Test [4] has as its target ADAM19.
For test [5], the target named is ADRB1.
For test [6], the target named is AHCY.
Test [7] concerns the target AKR1C4.
Test [8] addresses AKT3.
The target in test [9] is ALAD.
Test [10] addresses ALDH9A1.
Test [11] concerns the target ALDH1A3.
Note: reference of the scale not given here.

Turning to TTAACAGCTGCTTCTCCTTGGC, the sensor-assay potency score (higher = more potent) in [1] was -0.231.

Sequence TTGACCTCTACAAAGGTGTAGC displayed a sensor-assay potency score (higher = more potent) in [1] of -0.315.

Take TCCTTCTTCATATTCTTGCTTG: the sensor-assay potency score (higher = more potent) in [2] is -0.909.

For TTACACTGCCATAGAGACCTGG, the sensor-assay potency score (higher = more potent) in [2] is -0.411.

In turn, TAAGAAGAGACCTTCTTGCTGT displayed a sensor-assay potency score (higher = more potent) in [3] of 0.614.

In [4], TTTTCCGTGAACAATCTCCCAA registered a sensor-assay potency score (higher = more potent) of -0.446.

TTTCCGTGAACAATCTCCCAAA registered a sensor-assay potency score (higher = more potent) in [4] of -0.808.

TCGTCGTCGTCGTCCGAGGCGG showed a sensor-assay potency score (higher = more potent) in test [5] of -1.56.

In turn, TCCACTGCTGAGACAGCGGCTC gave a sensor-assay potency score (higher = more potent) in test [5] of -1.08.

In the case of TCGATCTGCGCCATCACCTGGT, in [6], the sensor-assay potency score (higher = more potent) was -0.451.

In the case of TTGATGGGGTCAATCTCGGTGA, the sensor-assay potency score (higher = more potent) in [6] was -1.04.

TTCAGTGAGCTTTCCAAGGCTG gave a sensor-assay potency score (higher = more potent) in test [7] of 0.323.

TAGTCCACTGGAGACATCTGAT displayed a sensor-assay potency score (higher = more potent) in test [8] of -0.68.

In turn, AACATATCGATAATTTCTGTTT returned a sensor-assay potency score (higher = more potent) in test [7] of -1.09.

Consider TGGATAATCAGGATGGTCCATA, for which the sensor-assay potency score (higher = more potent) in test [7] is -1.08.

On to TTGGTGACCTCTACAGCTCTGT, for which the sensor-assay potency score (higher = more potent) in test [7] came out at 0.122.

In the case of TTTCATATCCTCTGATGTCAAC, in test [7], the sensor-assay potency score (higher = more potent) was -1.3.

For TAGTCTGAGCTGTAAATTCTTC, the sensor-assay potency score (higher = more potent) in test [8] was -1.06.

In test [9], ATGTCAGCACCTGCTCTGCGGA came in with a sensor-assay potency score (higher = more potent) of -1.76.

For the sequence TATAACAGTAGTCCACTGGAGA, the sensor-assay potency score (higher = more potent) in test [8] was -0.667.

Consider TTGGTAGTGGCGTCTCACCTGG, for which the sensor-assay potency score (higher = more potent) in [7] was -0.771.

In turn, TTTATCATATACATCTTGCCAG gave a sensor-assay potency score (higher = more potent) in [8] of 0.12.

The sequence TATCCTCTGATGTCAACTGGAA yielded a sensor-assay potency score (higher = more potent) in test [7] of -0.803.

In test [7], ATATCCTCTGATGTCAACTGGA displayed a sensor-assay potency score (higher = more potent) of -0.353.

In test [7], AATCCATGACAACATATCGATA came in with a sensor-assay potency score (higher = more potent) of -1.75.

In test [7], TTGTTTGTGTTTCTTTGCTAAG came in with a sensor-assay potency score (higher = more potent) of -1.47.

With TTTAAAAGGAGGTACAAGCTTT, the sensor-assay potency score (higher = more potent) in test [8] was -0.528.

For TTATTGTATAAATAAGCAGAAT, the sensor-assay potency score (higher = more potent) in test [7] was -1.48.

In test [9], TGATGATGATGTCAGCACCTGC came in with a sensor-assay potency score (higher = more potent) of -1.54.

As to TTGTAGAAAGGTAACCTCCCAC, the sensor-assay potency score (higher = more potent) in [8] was -0.166.

TTATCTTCTAACACCTCTGGTG gave a sensor-assay potency score (higher = more potent) in [8] of -0.243.

In test [7], TAAGGATGACATTCTACCTGGT had a sensor-assay potency score (higher = more potent) of 0.727.

As for TTTGGTGACCTCTACAGCTCTG, the sensor-assay potency score (higher = more potent) in test [7] turned out to be 0.239.

TACTTTTCCATTTTCATCTTTT came in with a sensor-assay potency score (higher = more potent) in test [7] of -0.351.

In the case of TCGTCCTTGGGAACTCTGCTGG, the sensor-assay potency score (higher = more potent) in [9] was -1.05.

In test [7], TAGAACTTTCATATCCTCTGAT showed a sensor-assay potency score (higher = more potent) of 0.539.

As to TTCATCTTTTGGTAGTGGCGTC, the sensor-assay potency score (higher = more potent) in test [7] is -0.396.

As to TATCTTCTAACACCTCTGGTGC, the sensor-assay potency score (higher = more potent) in [8] is -0.701.

In test [7], TTGTGTTTCTTTGCTAAGGCAC showed a sensor-assay potency score (higher = more potent) of -0.225.

TTGCTAAGGCACAAAGAACTGG: the sensor-assay potency score (higher = more potent) in [7] is -0.934.

In the case of TTTGTTTGTGTTTCTTTGCTAA, the sensor-assay potency score (higher = more potent) in [7] turned out to be 0.179.

TTATTGTAATAGTCTGAGCTGT displayed a sensor-assay potency score (higher = more potent) in test [8] of -0.326.

Take TAGACCATCTAGAACTTTCATA: the sensor-assay potency score (higher = more potent) in test [7] was -0.398.

Consider TTATCATATACATCTTGCCAGT, for which, in [8], the sensor-assay potency score (higher = more potent) was -1.09.

In turn, TCCTTGGGAACTCTGCTGGGGA had a sensor-assay potency score (higher = more potent) in test [9] of -1.34.

Turning to AAGCTGGGCTTGACTTAGCTGC, the sensor-assay potency score (higher = more potent) in test [9] was -1.16.

For the sequence TATTGTAATAGTCTGAGCTGTA, in test [8], the sensor-assay potency score (higher = more potent) is 0.29.

In turn, ATCATTTAGCTCTACACGCTGA registered a sensor-assay potency score (higher = more potent) in test [7] of -0.425.

On to AAAACCTGGATGTTCTCTCTGA, for which the sensor-assay potency score (higher = more potent) in test [7] was 0.359.

TTCTGTTTAGACCATCTAGAAC displayed a sensor-assay potency score (higher = more potent) in test [7] of -1.64.

In the case of ACATCCGTGACAAAGATGGGGT, the sensor-assay potency score (higher = more potent) in test [9] amounted to 0.0537.

On to TTGTCTTTCTTTTATGATGGGT, for which the sensor-assay potency score (higher = more potent) in test [8] was -0.0312.

In turn, TTAAAGGGTAGCTCCACTGGTG came in with a sensor-assay potency score (higher = more potent) in [10] of -0.285.

TAATATTCGATTGTCACACGGC: the sensor-assay potency score (higher = more potent) in [10] came to 0.406.

Turning to TTGTTGATAAATATCTTGGTGA, the sensor-assay potency score (higher = more potent) in test [11] worked out at 0.169.

TTCAGTTGTACTGCCTCTGTAA: in test [10], the sensor-assay potency score (higher = more potent) was -0.536.

Turning to TCATTGTTGATAAATATCTTGG, in [11], the sensor-assay potency score (higher = more potent) was -0.45.

TTGAAGGGTTACATGTAGCAAA yielded a sensor-assay potency score (higher = more potent) in test [11] of -0.786.

The sequence TAAAAAAATGTCAATGAGCTGA displayed a sensor-assay potency score (higher = more potent) in test [10] of -0.73.

In test [10], TTATCCTAGTCTCTTTTCCTGT gave a sensor-assay potency score (higher = more potent) of -0.816.

Source of the values: the OligoGym collection.
